Assay results as given in PubChem BioAssay (NCATS).
Where “and” joins values, the source holds several entries; their conditions need not be identical. Identical values can stand only once. Inconclusive results are not listed. Some compounds were tested as several samples or in several runs, with calls that do not always agree. Calls of active or inactive are those of the source. The call rests on the fitted dose curve; in most records, active means well fitted curve in the direction sought with a large enough effect; inconclusive means small, poorly fitted or top-dose-only effect, or another doubt; inactive means no such curve, though single readings can be large or run the other way.

Assay: qHTS Assay for Identifying Gametocytocidal Compounds (AID 743244);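 on max response: actives lower the fluorescent signal which means gametocytes are killed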
Conditions: P. falciparum 3D7 stage III-V gametocytes, alamarBlue, 72 h; max response: hits give low values
Procedure, shortened: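 Compounds are pinned into medium, gametocytes (stage III–V, 3D7, 20,000 cells/well) added, and plates held 72 h at 37 °C in 5% CO2. AlamarBlue follows for 24 h before fluorescence reading.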
On the % scale 0 is the no-effect control and ±100 the full control effect; potency means the concentration at half of the fitted maximal effect.

Row | Compound | max response | Potency
1 | CC1=C(C(=O)OC(C)C)C(c2cccc([N+](=O)[O-])c2)C(C(=O)OC2CN(C(c3ccccc3)c3ccccc3)C2)=C(N)N1 (stereo not drawn) | 7.23% (inactive) | –
2 | COc1cccc(CCc2ccccc2OCC(CN(C)C)OC(=O)CCC(=O)O)c1 (stereo not drawn) | – | 3.72 µM (active)
3 | CC(=O)OCC(=O)NCCCOc1cccc(CN2CCCCC2)c1 | 8.95% (inactive) and 5.62% (inactive) | –
4 | O=C1OCCN1/N=C/c1ccc([N+](=O)[O-])o1 | 2.02% (inactive) | –
5 | CN1CCN(C(c2ccccc2)c2ccccc2)CC1 | -1.32% (inactive) | –
6 | C[C@@H]1C[C@H]2[C@@H]3CCC4=CC(=O)C=C[C@]4(C)[C@@]3(F)[C@@H](O)C[C@]2(C)[C@H]1C(=O)CO | 9.79% (inactive) | –
7 | Cc1nc2n(c(=O)c1CCN1CCC(c3noc4cc(F)ccc34)CC1)CCC[C@H]2O | -12.7% (inactive) | –
8 | C[C@]12C=CC(=O)C=C1[C@@H](F)C[C@@H]1[C@@H]2[C@@H](O)C[C@@]2(C)[C@H]1CC[C@]2(O)C(=O)CO | -0.315% (inactive) and -15.3% (inactive) | –
9 | COc1ccc(OC)c(C(O)CNC(=O)CN)c1 (stereo not drawn) | -3.82% (inactive) | –
10 | CC(=O)c1ccc2c(c1)N(CCCN1CCC(CCO)CC1)c1ccccc1S2 | -4.88% (inactive) | –
11 | CCn1cc(C(=O)O)c(=O)c2cnc(N3CCCC3)nc21 | -1.94% (inactive) | –
12 | COc1ccc(C2C(=O)c3ccccc3C2=O)cc1 | 5.04% (inactive) | –
13 | CN1CCN(CCCN2c3ccccc3Sc3ccc(S(=O)(=O)N(C)C)cc32)CC1 | – | 5.64 µM (active)
14 | OC[C@H]1O[C@@H](n2cnc3c(=S)nc[nH]c32)[C@H](O)[C@@H]1O | -4.52% (inactive) | –
15 | CC1(C)O[C@@H]2[C@@H](CO[C@@]3(COS(N)(=O)=O)OC(C)(C)O[C@@H]23)O1 | 4.37% (inactive) | –
16 | CC1(C)OC[C@@H](COC(=O)CCc2ccc(OC[C@@H](O)CNCCNC(=O)N3CCOCC3)cc2)O1 | -9.37% (inactive) and -4.75% (inactive) | –
17 | CN1[C@@H]2CC[C@H]1CC(OC(=O)c1c[nH]c3ccccc13)C2 (stereo partly drawn) | 7.82% (inactive) | –
18 | OC(CCN1CCCCC1)(c1ccccc1)c1ccccc1 | 13.3% (inactive) | –
19 | Cc1cccn2c(=O)c(-c3nnn[nH]3)cnc12 | -1.77% (inactive) | –

Row | Compound | max response | Potency
20 | CC(Cc1ccccc1)(NC(=O)CN)c1ccccc1 (stereo not drawn) | -4.06% (inactive) | –
21 | CC(C)COC(=O)c1ccc(N)cc1 | 10.2% (inactive) | –
22 | COc1ccc(CN2CCN(C(c3ccc(F)cc3)c3ccc(F)cc3)CC2)c(OC)c1OC | 1.04% (inactive) | –
23 | COC(=O)CCc1ccc(OCC(O)CNC(C)C)cc1 (stereo not drawn) | 1.13% (inactive) | –
24 | O=c1[nH]c(=O)n([C@H]2CCCO2)cc1F | -0.456% (inactive) | –
25 | O=c1c(-c2ccccc2)c1-c1ccccc1 | – | 3.98 µM (active)
26 | CCCCCCCCCCCCCCCCCC(=O)OCC(O)CO (stereo not drawn) | -12.5% (inactive) | –
27 | O=C(COc1ccc(Cl)cc1)N1CCN(Cc2ccc3c(c2)OCO3)CC1 | -7.26% (inactive) | –
28 | CC(=O)N/N=C/c1ccc([N+](=O)[O-])o1 | – | 31.6 µM (active)
29 | NC(=O)C(=O)N/N=C/c1ccc([N+](=O)[O-])o1 | – | 17.8 µM (active)
30 | CC[C@@H](CO)NCCN[C@@H](CC)CO | 6.57% (inactive) | –
31 | Cc1ccc(C(=O)C(C)CN2CCCCC2)cc1 (stereo not drawn) | -1.77% (inactive) | 22.4 µM (active)
32 | CCN(CC)CCNC(=O)COc1ccc(Cl)cc1 | -6.47% (inactive) | –
33 | CCN1CCN(c2cc3c(cc2F)c(=O)c(C(=O)O)cn3C2CC2)CC1 | 1.09% (inactive) | –
34 | Cc1cccc(C)c1NC(=O)CN1CCN(CCCC(c2ccc(F)cc2)c2ccc(F)cc2)CC1 | 0.546% (inactive) | –
35 | CCCCC(CC)CN=C(N)NC(N)=NCCCCCCN=C(N)NC(N)=NCC(CC)CCCC (stereo not drawn) | – | 6.31 µM (active)
36 | Cc1c(N(C)CS(=O)(=O)O)c(=O)n(-c2ccccc2)n1C | 18.3% (inactive) | –
37 | CCCN1CCCC[C@H]1C(=O)Nc1c(C)cccc1C | -10.7% (inactive) | –
